Source: PubChem BioAssay (NCATS)
Records with an inconclusive call do not appear. A number with no mark means an inactive call. Active and inactive are the calls of the source. Calls follow the shape of the full dose curve.

assay: A High-Content qHTS Against Drug Library for the Identification of Small Molecules that Inhibit DYT1 Early Onset Primary Dystonia-Associated Cell Pathology (AID 1645839); conditions: HEK293 Flp-In EGFP-delE TorsinA, punctate imaging, 48 h; series mostly up to 46.1 µM; % pathology change, negative = correction: at the top concentration
Source text: Nicole Calakos M.D., Ph.D.
Duke University School of Medicine, Durham, NC
In DYT1 dystonia due to delGAG in the TOR1A gene, there is a robust and widely replicated finding of TorsinA protein mislocalization caused when the mutant protein is in excess of the wildtype protein (1-7). Stable HEK293 cell lines were created that replicate this phenomenon. Inducible expression of an EGFP-hu delE TorsinA encoding cDNA causes pronounced punctate cellular distribution. […] This phenotypic difference in EGFP-huTorsinA fusion protein distribution serves as an indicator of cell pathology. […] RNAi screen results with the assay were validated in DYT1 patient cell phenotypes, intersected with a known dystonia gene, and led to discovery of new human genetic dystonia associations.
The bioassay described herein is a high-content image screen with two readouts. The "%pathology" readout is the primary qHTS data channel, while the "cellcount" is the counterscreen qHTS channel. Desired active compounds are those that show inhibition in %pathology channel but no activity or minimal toxicity in cellcount readout.
1. Kustedjo, K., Bracey, M.H., and Cravatt, B.F. (2000). […] J. Biol. Chem. 275, 27933 - 27939.
2. Bragg, D.C., Kaufman, C.A., Kock, N., and Breakefield, X.O. (2004). Inhibition of N-linked glycosylation prevents inclusion formation by the dystonia-related mutant form of torsinA. Mol. Cell. Neurosci. 27, 417 - 426.
3. Gonzalez-Alegre, P., and Paulson, H.L. (2004). Aberrant Cellular Behavior of Mutant TorsinA Implicates Nuclear Envelope Dysfunction in DYT1 Dystonia. J. Neurosci. 24, 2593 - 2601.
4. Goodchild, R.E., and Dauer, W.T. (2004). Mislocalization to the nuclear envelope: an effect of the dystonia-causing torsinA mutation. Proc. Natl. Acad. Sci. U. S. A. 101, 847 - 852.
5. Kock, N., Allchorne, A.J., Sena-Esteves, M., Woolf, C.J., and Breakefield, X.O. (2006). RNAi blocks DYT1 mutant torsinA inclusions in neurons. Neurosci. Lett. 395, 201 - 205.
6. Hewett, J.W., Nery, F.C., Niland, B., Ge, P., Tan, P., Hadwiger, P., Tannous, B.A., Sah, D.W.Y., and Breakefield, X.O. (2008). siRNA knock-down of mutant torsinA restores processing through secretory pathway in DYT1 dystonia cells. Hum. Mol. Genet. 17, 1436 - 1445.
7. Calakos, N., Patel, V.D., Gottron, M., Wang, G., Tran-Viet, K.N., Brewington, D., Beyer, J.L., Steffens, D.C., Krishnan, R.R., and Zuchner, S. (2010). Functional evidence implicating a novel TOR1A mutation in idiopathic, late-onset focal dystonia. J. Med. Genet. 47, 646 - 650.
8. Rittiner* JE, Caffall* ZF, Hernandez-Martinez R, Sanderson SM, Pearson JL, Tsukayama KK, Liu AY, Xiao C, Tracy S, Shipman MK, Hickey P, Johnson J, Scott B, Stacy M, Saunders-Pullman R, Bressman S, Simonyan K, Sharma N, Ozelius LJ, Cirulli ET, Calakos N. Functional Genomic Analyses of Mendelian and Sporadic Disease Identify Impaired eIF2alpha Signaling as a Generalizable Mechanism for Dystonia. Neuron. 2016 Dec 21;92(6):1238-1251. doi: 10.1016/j.neuron.2016.11.012. Epub 2016 Dec 8. PMID: 27939583; PMCID: PMC5320521.
High-content, High-throughput Drug Screening Assay
The TorsinA mislocalization assay was modified from the previously published assay to accommodate compound testing in 1536 well format.1 Briefly, Flp-In T-REx 293 cells from Invitrogen in which a single copy of a cDNA is recombined into a specific genomic locus was used to create tetracycline-inducible expression of cDNA encoding either EGFP-hTOR1A (WT) or EGFP-delE hTOR1A (DYT1). WT and DYT1 cells were diluted to a concentration of 2 x 10^5 cells/mL in reduced serum media (DMEM High Glucose containing 1% tetracycline-tested FBS, 2 mM L-Glutamine, and 1% Penicillin/Streptomycin). 4 µl of WT cells and 4 µl of DTY1 cells were added to column 1 and columns 2-48, respectively, of a poly-D-lysine-coated, low base, black, clear bottom 1536 well plate (Corning, Corning, NY) using the BioRAPTR FRD Microfluidic Workstation (Beckman Coulter, Indianapolis, IN). The final cell number was 800 cells/well. […]
Potency is read from the fitted curve at half-maximal effect.

| Compound | % pathology change, negative = correction | Potency |
| --- | --- | --- |
| CCN1CCN(c2cc(-c3ccc(F)cc3)c3c(n2)CCCCCC3)CC1 | -1.6% [at 19.1 µM] |  |
| Nc1nc(=O)n([C@@H]2O[C@H](CO)[C@@H](O)[C@@H]2F)cc1I | 1.65% |  |
| CO[C@@]1(NC(=O)CSC[C@@H](N)C(=O)O)C(=O)N2C(C(=O)O)=C(CSc3nnnn3C)CS[C@@H]21 | 19% |  |
| CCN(CC)CC(=O)OCC(=O)[C@@]1(O)CC[C@H]2[C@@H]3CCC4=CC(=O)CC[C@]4(C)[C@H]3[C@@H](O)C[C@@]21C | -0.249% |  |
| C#Cc1ccc(-c2ccccc2F)cc1 | -15.1% |  |
| O=C(O)[C@H](O)[C@@H](O)[C@H](O[C@@H]1O[C@H](CO)[C@H](O)[C@H](O)[C@H]1O)[C@H](O)CO | 3.53% |  |
| CN1Cc2cc(C(=O)N3CCC(C4CCNCC4)CC3)ccc2NC(CC(=O)O)C1=O (stereo not given) | 8.27% |  |
| Cc1ccc(Cl)c(OCC(O)CNC(C)(C)C)c1 (stereo not given) | -23.2% |  |
| COc1cc(S(N)(=O)=O)cc(C(=O)O)c1OC | 2.56% |  |
| CC(C)CCCC(C)NCCC(C)C (stereo not given) | 3.87% |  |
| Nc1ccc(C(=O)N2CC3CC(CN(Cc4ccccc4)C3)C2)cc1 | -32.8% |  |
| NS(=O)(=O)c1cc(C(=O)NN2C[C@H]3[C@H]4CCC(C4)[C@H]3C2)ccc1Cl | -7.69% |  |
| CCCc1ccc(OCC(=O)N2CCN(C(=O)COc3ccc(CCC)cc3OC)CC2)c(OC)c1 |  | 11.2 µM (active) |
| O=c1[nH]c2ccccc2c(=O)n1CCCl | 15.6% |  |
| O=C(COCCOCCOCC(=O)Nc1c(I)cc(I)c(C(=O)O)c1I)Nc1c(I)cc(I)c(C(=O)O)c1I | 12.6% |  |
| CNC(=O)c1cnn(-c2nc(N)c3ncn([C@@H]4O[C@H](CO)[C@@H](O)[C@H]4O)c3n2)c1 | 11.5% |  |
| CCOC(=O)Oc1ccc(CCNC(=O)[C@H](CCSC)NC(C)=O)cc1OC(=O)OCC | -0.897% |  |
| COCCc1ccc(OCC2CO2)cc1 (stereo not given) | 2.23% |  |
| O=C(O)c1ccc(OCCN2CCCCC2)cc1 | 11.1% |  |
| Brc1ccccc1-c1ccccc1 | -15.1% [at 91.7 µM] |  |

| Compound | % pathology change, negative = correction | Potency |
| --- | --- | --- |
| Cc1nc([N+](=O)[O-])cn1-c1ccc([N+](=O)[O-])cc1 | 14% |  |
| CCOC(=O)c1ccc(NC(=O)CN2CCCCC2)cc1 | -0.353% |  |
| O=C(O)Cc1ccc(OCCNC[C@H](O)c2ccccc2)cc1 | 9.85% |  |
| O=C(CCCCC(=O)Nc1c(I)cc(I)c(C(=O)O)c1I)Nc1c(I)cc(I)c(C(=O)O)c1I | 6.09% |  |
| C[N+]1(CC2COC(c3ccccc3)(c3ccccc3)O2)CCCCC1 (stereo not given) | 3.09% [at 19.1 µM] |  |
| CCCC(=O)c1cc(O)c(O)cc1O | -36.4% [at 91.7 µM] |  |
| COCCc1ccccn1 | 2.52% |  |
| NCC(=O)O | 4.66% [at 19.1 µM] |  |
| C[C@@H]1CCC[C@H](C)N1CCCC(O)(c1ccccc1)c1ccccn1 (stereo not given in full) | 7.6% |  |
| CC(=O)c1cc2ccccc2s1 | 0.484% |  |
| N#Cc1cc(NC(=O)C(=O)O)c(Cl)c(NC(=O)C(=O)O)c1 | 16.8% |  |
| CC(C)Cc1ccc(C(C)C(=O)OCc2ccccn2)cc1 (stereo not given) | 6.08% |  |
| COC(=O)CCCCC(CCSS/C(CCO)=C(\C)N(C=O)Cc1cnc(C)nc1N)SC(C)=O (stereo not given) | 15% |  |
| CC(=O)O[C@@H]1CC2C3CCc4cc(OC(=O)c5ccccc5)ccc4C3CCC2(C)[C@H]1OC(C)=O (stereo not given in full) | 11.3% |  |
| CC(C)(C)c1cc(C=O)cc(C(C)(C)C)c1O | 5.81% |  |
| Nc1c2ccccc2nc2ccccc12 | -15% |  |
| CC1(C)O[C@@H]2C[C@H]3[C@@H]4C[C@H](F)C5=CC(=O)C=C[C@]5(C)[C@@]4(F)[C@@H](O)C[C@]3(C)[C@]2(C(=O)CO)O1 | 11.2% |  |
| CCCCC(CC)CNC(=O)CC(C)OC(=O)CCC(=O)O (stereo not given) | 8.13% |  |
| CN1N=C(C(N)=O)CCC1=O | 4.73% |  |
| CCCC(=O)O[C@]1(C(=O)CCl)[C@@H](C)C[C@H]2[C@@H]3CCC4=CC(=O)C=C[C@]4(C)[C@@]3(F)C(=O)C[C@@]21C | 10.7% |  |
